Entries with a potency or affinity are not part of this list. The source made the active and inactive calls.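 Rule for the calls: active = fitted half-maximal dose no more than twice the top valid tested dose, for compounds that lower signal; inconclusive = fit invalid, or curve flat with activity between -70 and -30; inactive = potency past limit, curve flat within ±30, or signal increasing.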
Biological target: NAD-dependent protein deacylase sirtuin-5, mitochondrial (Homo sapiens) (UniProt Q9NXA8)
Test: SIRT5 deacylase inhibitors, dose response, biochemical, fluorescence imaging, cherry-pick, set 6 (AID 720597);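 note: lower AMC signal can also come from blocking the trypsin step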
Settings: Purified SirT5, succinyl-peptide-AMC/trypsin fluorescence; series mostly up to 15 µM

Sequence of NAD-dependent protein deacylase sirtuin-5, mitochondrial (Homo sapiens) (Q9NXA8 whole entry, looked up): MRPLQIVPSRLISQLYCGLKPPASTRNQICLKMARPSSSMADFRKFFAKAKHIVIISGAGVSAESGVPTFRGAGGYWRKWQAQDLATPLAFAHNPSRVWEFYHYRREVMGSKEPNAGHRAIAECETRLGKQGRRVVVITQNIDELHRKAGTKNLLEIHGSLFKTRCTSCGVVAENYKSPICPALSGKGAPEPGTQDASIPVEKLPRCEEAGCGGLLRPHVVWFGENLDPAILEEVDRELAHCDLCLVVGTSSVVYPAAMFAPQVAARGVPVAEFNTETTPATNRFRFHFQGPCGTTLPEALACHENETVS

outcome, inactive:
C[C@H](CO)N1C[C@H](C)[C@H](CN(C)S(C)(=O)=O)Oc2c(NC(=O)c3ccncc3)cccc2C1=O, O=C(C[C@H]1CC[C@H]2[C@@H](COC[C@@H](O)CN2C(=O)c2ccncc2)O1)Nc1ccc(-c2ccccc2)cc1, CC(C)NC(=O)Nc1ccc2c(c1)C(=O)N([C@H](C)CO)C[C@H](C)[C@H](CN(C)C(=O)Cc1ccccc1)OCCCC[C@H](C)O2, C[C@@H]1CN([C@@H](C)CO)C(=O)c2ccccc2-c2ccccc2CO[C@H]1CN(C)Cc1ccccc1C(F)(F)F, C[C@H]1CN([C@@H](C)CO)C(=O)c2cccc(NC(=O)c3ccncc3)c2O[C@@H]1CN(C)S(C)(=O)=O, COc1ccc(NC(=O)N(C)C[C@H]2Oc3ccc(NS(=O)(=O)c4ccc(F)cc4)cc3C(=O)N([C@@H](C)CO)C[C@@H]2C)cc1, Cc1cccc(-c2ccc([C@@H]3[C@@H](CO)N4C(=O)CN(S(=O)(=O)c5cccc(F)c5)C[C@@H]34)cc2)c1, C[C@@H]1CN([C@H](C)CO)C(=O)CCCn2cc(nn2)CO[C@H]1CN(C)S(=O)(=O)c1ccc(F)cc1, CS(=O)(=O)N(CC(=O)NC1CCCCC1)c1cccc(F)c1, CCCN(C)C[C@@H]1Oc2cc(-c3ccccc3OC)ccc2S(=O)(=O)N([C@H](C)CO)C[C@@H]1C, CN(C)C(=O)c1cccc(-c2ccc([C@H]3[C@H]4CN(S(C)(=O)=O)CCCCN4[C@H]3CO)cc2)c1, C/C=C/c1ccc2c(c1)O[C@H](CN(C)Cc1cccc(F)c1)[C@H](C)CN([C@H](C)CO)S2(=O)=O, C[C@@H]1CN([C@H](C)CO)S(=O)(=O)c2ccc(C#Cc3ccc(F)cc3)cc2O[C@H]1CN(C)C(=O)NC1CCCCC1, CN(C)C(=O)c1cccc(-c2ccc([C@H]3[C@H](CO)N4CCCCN(S(C)(=O)=O)C[C@@H]34)cc2)c1, Cc1ccc(S(=O)(=O)N(C)C[C@@H]2OCCCC[C@@H](C)Oc3ccc(NS(=O)(=O)c4ccc(F)cc4)cc3C(=O)N([C@@H](C)CO)C[C@@H]2C)cc1, CCCC#Cc1ccc2c(c1)O[C@H](CN(C)C(=O)c1ccccc1F)[C@@H](C)CN([C@@H](C)CO)S2(=O)=O, Cc1ccc(S(=O)(=O)Nc2ccc3c(c2)CC(=O)N([C@@H](C)CO)C[C@@H](C)[C@H](CN(C)Cc2ccc(Oc4ccccc4)cc2)O3)cc1, CCCC(=O)Nc1ccc2c(c1)OC[C@@H](C)N(Cc1ccccc1OC)C[C@@H](C)[C@H](OC)CN(C)C2=O, C[C@H](CO)N1C[C@H](C)[C@@H](CN(C)S(=O)(=O)c2ccc(F)cc2)Oc2cc(C3=CCCCC3)ccc2S1(=O)=O, Cc1ccc(S(=O)(=O)Nc2ccc3c(c2)C(=O)N([C@H](C)CO)C[C@@H](C)[C@@H](CN(C)Cc2ccc(C(F)(F)F)cc2)OCCCC[C@H](C)O3)cc1, CCCN1C[C@H](C)[C@@H](OC)CN(C)C(=O)c2cc(NS(=O)(=O)c3ccccc3)ccc2OC[C@H]1C, CN(C)CC#Cc1ccc([C@@H]2[C@@H](CO)N3C(=O)CN(C(=O)c4cccc(F)c4)C[C@@H]23)cc1, C[C@H](NC(=O)[C@@H]1[C@@H](CO)[C@@H]2Cn3c(cccc3=O)[C@H]1N2Cc1ccccc1)c1ccccc1, COc1ccccc1C#Cc1cnc2c(c1)C(=O)N([C@@H](C)CO)C[C@H](C)[C@@H](CN(C)C)O2, OC[C@H]1[C@@H](c2ccc(-c3cccc(F)c3)cc2)[C@H]2CN(CCC(F)(F)F)CCCCN21, Cc1ccc(S(=O)(=O)Nc2ccc3c(c2)C(=O)N([C@H](C)CO)C[C@H](C)[C@@H](CN(C)Cc2ccc(Cl)c(Cl)c2)OCCCC[C@H](C)O3)cc1, COc1ccccc1NC(=O)N[C@H]1CC[C@H](CCNC(=O)c2ccc3c(c2)OCO3)O[C@@H]1CO, COc1ccccc1S(=O)(=O)N(C)C[C@@H]1Oc2cc(C#CCC3CCCC3)ccc2S(=O)(=O)N([C@H](C)CO)C[C@H]1C
